Results on 24 compounds are retold here after PubChem BioAssay AID743269 (The Scripps Research Institute Molecular Screening Center, 2014).

The whole screen tested about 370,000 compounds, of which about 2,400 (0.65%) were called active.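 How the source made its calls: active means inhibition above the screen-wide mean plus 3 SD (cut at about 13% in these data); inactive means the rest.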 The full list was thinned out, with actives kept by preference.

The term inhibition denotes the drop in the measured response relative to a control, in per cent.

The test system of the test is HIV-1 integrase (with human LEDGF/p75). In words: blockers of LEDGF/p75-dependent integrase strand transfer – biochemical, TR-FRET, high throughput, primary screen (AID 743269).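 Further: signal is the Cy5 over europium emission ratio at 671 and 618 nm; 0% = plate median of compound wells.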 The note with it: TR-FRET IN-LEDGF/p75 DNA integration, Eu/Cy5; at 3.7 µM; active compounds read high.
Turning to `O=C(Nc1nc(-c2ccco2)c(-c2ccco2)s1)c1ccco1`, the inhibition was 68.8% (active).

For the compound `COc1ccc(Cn2cc(CN3CCS(=O)(=O)N(Cc4ccc(-c5cccc(Cl)c5)cc4)C(C)C3=O)nn2)cc1` (centres undefined), the inhibition is 79.8% (active).

Consider `CC(=O)O[C@H]1CC[C@@]2(C)[C@@H](CC[C@@H]3[C@@H]2CC[C@]2(C)[C@@H](C(C)(C)O)C[C@@H]32)C1`, for which the inhibition was 0.72% (inactive).

In the case of `O=C(CCS(=O)(=O)c1ccccc1)Nc1ccc(Cl)c(Cl)c1`, the inhibition is -0.44% (inactive).

Turning to `CC1CN(/C=C/C(=O)C(F)(F)F)CC(C)O1` (centres undefined), the inhibition was 1.92% (inactive).

As for `CC(C)(C)C1C/C(=C/c2ccco2)C(=O)/C(=C/c2ccco2)C1` (centres undefined), the inhibition is 79.5% (active).

Take `CCN(CC)C(=O)CC[C@H]1CC[C@]2(CCCN(Cc3ccc(Cl)cc3)C2)O1`: the inhibition is 3.81% (inactive).

With `O=C(NC1CCCC1)C1CSCCS(=O)(=O)N1Cc1ccccc1` (centres undefined), the inhibition is 0.83% (inactive).

For the compound `C[C@H](NC(=O)c1ccccc1Cl)C(=O)OCC(=O)N1CCN(c2ccccc2)CC1`, the inhibition was 1.43% (inactive).

On to `C=CCN1C(=O)[C@@H](CC(=O)NCCCCc2ccccc2)[C@]2(C(=O)OCC)CCCCC/C=C/12`, for which the inhibition is -2.38% (inactive).

For `Cc1c(C(C)c2ccccc2O)[nH]c2ccccc12` (centres undefined), the inhibition was -2.27% (inactive).

On to `Cc1sc2nc(SCC(N)=O)n(C)c(=O)c2c1C`, for which the inhibition is 1.58% (inactive).

Take `COc1cc(NC(=O)COC(=O)c2cnc(C)cn2)c(C)cc1[N+](=O)[O-]`: the inhibition was -1.79% (inactive).

On to `CN(C)/C=C/C(=O)c1cnc2sccn2c1=O`, for which the inhibition was 16.3% (active).

On to `CN1C[C@]2(C=C3CCCCC3n3c(=O)n(-c4ccccc4)c(=O)n32)N=C1NC(=O)c1ccccc1` (some centres undefined), for which the inhibition is 0.62% (inactive).

`COc1ccc(-n2c(COc3ccc(C)cc3)nnc2SCC(=O)Nc2ccc(Oc3ccccc3)cc2)cc1`: the inhibition was -0.53% (inactive).

Regarding `CCCC1CCC2(CCCN2CCOC(=O)NCc2ccccc2)CC1` (centres undefined), the inhibition is -0.38% (inactive).

`O=C(NCc1ccco1)C1CCCN(S(=O)(=O)c2ccc(Cl)s2)C1` (centres undefined): the inhibition is -0.9% (inactive).

With `C=CCN1[C@@H](Cc2ccccc2)COc2cccc(N3CCSCC3)c2S1(=O)=O`, the inhibition was 1.03% (inactive).

Turning to `COC(=O)c1cccc(Cn2ccc3ccc(-c4ccc5ccn(C(=O)C6CCCCC6)c5c4)cc32)c1`, the inhibition is 0.91% (inactive).

On to `CC1(C(=O)NS(=O)(=O)c2ccccc2)CCN1C(=O)Cc1ccc(-c2ccccc2)cc1` (centres undefined), for which the inhibition is 19.2% (active).

As for `COc1ccc(C2CC(c3cccs3)=NN2c2nc(C)c(C(C)=O)s2)cc1OC` (centres undefined), the inhibition was -0.06% (inactive).

With `Cc1cc(C)nc(NC(=S)N2CCN(c3ccc(C(F)(F)F)cn3)CC2)c1`, the inhibition is 4.81% (inactive).

As for `COc1ccc(S(=O)(=O)/N=C2\C=C(NS(=O)(=O)c3ccccc3)C(=O)c3ccccc32)cc1`, the inhibition was 15.6% (active).
